# JMJD2A Tudor: qHTS Assay for Inhibitors of JMJD2A-Tudor Domain | Lysine-specific demethylase 4A (Homo sapiens), O75164 | AlphaScreen JMJD2A-Tudor / H3K4me3 peptide binding | Potency, µM (titrated, usually from 114 µM), inactives show top-dose activity change, negative = inhibition, actives largely listed as inhibitors | hit rate 4.4% among 390,000 | AID 504339, 2011; also: % is scaled to controls: 0 for no effect and ±100 for the full control effect; nearly all actives have a fitted effect of over 50% in size
# HP1b chromo inh: HTS for Inhibitors of HP1-beta Chromodomain Interactions with Methylated Histone Tails; Chromobox protein homolog 1 (Homo sapiens), P83916; AlphaScreen HP1-beta / biotin-H3K9me3 peptide binding; Potency, µM (highest dose often 114 µM), inactives show at the highest dose activity change, negative = inhibition, usual class: inhibitors; hit rate 0.56% among 390,000; also: nearly all actives have a fitted effect of over 70% in size
# Target sequence (P83916 whole entry, looked up): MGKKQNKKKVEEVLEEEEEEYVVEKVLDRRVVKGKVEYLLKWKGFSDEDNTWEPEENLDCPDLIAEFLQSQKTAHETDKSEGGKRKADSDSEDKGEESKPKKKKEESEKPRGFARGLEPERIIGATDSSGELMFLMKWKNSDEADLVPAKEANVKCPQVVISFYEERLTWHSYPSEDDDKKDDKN
#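 HP1-beta protein (50 nM final) preincubated 30 min at room temperature with biotinylated H3(1-18)K9me3 peptide (50 nM) in PBS pH 7.4, 0.01% Tween-20, then compound added for 30 min. AlphaScreen streptavidin donor/nickel chelate acceptor beads (10 ug/mL final), 30 min dark, luminescence read.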
# G9a inh: qHTS Assay for Inhibitors of Histone Lysine Methyltransferase G9a. AID 504332, 2011. G9a H3K9 monomethylation, AlphaScreen, 2 h. Histone-lysine N-methyltransferase EHMT2 (Homo sapiens), Q96KQ7. hit rate 8.8% among 350,000. Potency, µM (doses to about 102 µM), for inactives: at the highest dose activity, negative = inhibition, hits mostly inhibitors; also: % is scaled to controls: 0 for no effect and ±100 for the full control effect; nearly all actives have a fitted effect of over 75% in size
# Target sequence (Q96KQ7 913-1193 limits assumed): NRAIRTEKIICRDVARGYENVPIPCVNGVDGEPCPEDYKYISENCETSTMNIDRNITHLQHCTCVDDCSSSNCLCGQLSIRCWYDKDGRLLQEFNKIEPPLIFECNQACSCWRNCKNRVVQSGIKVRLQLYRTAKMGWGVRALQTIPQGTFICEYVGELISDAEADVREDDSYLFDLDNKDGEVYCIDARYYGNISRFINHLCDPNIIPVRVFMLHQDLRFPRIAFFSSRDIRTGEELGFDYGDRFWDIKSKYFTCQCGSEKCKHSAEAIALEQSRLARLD
#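 Chemiluminescent proximity detection of H3K9 monomethylation, read after 10 min bead incubation in the dark. Reaction: 20 nM G9a, 500 nM biotin-H3K9 peptide, 20 uM SAM cofactor, 2 h, room temperature, following 15 min enzyme-compound preincubation.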
# BAZ2B block: qHTS Assay for Inhibitors of BAZ2B. AlphaScreen BAZ2B-H3K14Ac peptide displacement. Potency, µM (series often up to 114 µM), for the others: at the top dose activity change, negative = inhibition, usual class: inhibitors. hit rate 4.4% among 360,000; also: % is scaled to controls: 0 for no effect and ±100 for the full control effect; nearly all actives have a fitted effect of over 60% in size
#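 Complex of BAZ2B and biotin-H3K14Ac (50 nM apiece) forms over 30 min at RT, then faces library compounds up to 110 uM for another 30 min; AlphaScreen beads added, 20 min dark incubation, luminescence read.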
# L3MBTL1 inh: qHTS Assay for the Inhibitors of L3MBTL1 | Lethal(3)malignant brain tumor-like protein 1 (Homo sapiens), Q9Y468 | AlphaScreen L3MBTL1–H3K9me1 peptide binding | Potency, µM (top dose mostly 57.1 µM), inactives show top-dose activity, negative = inhibition, actives largely listed as inhibitors | hit rate 0.66% among 230,000; also: % is scaled to controls: 0 for no effect and ±100 for the full control effect; nearly all actives have a fitted effect of over 60% in size
#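 Displacement of a biotinylated histone H3(1-15) peptide monomethylated at Lys9 (75 nM) from L3MBTL1 (50 nM) was measured by AlphaScreen after a 30 min room-temperature compound incubation; cefsulodin titration served as intraplate control.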
# * = called active by the depositor; ? = inconclusive; / = no result shown; [ ] = another dose, or the depositor's remark. This is a sample that favours compounds with a hit; in the whole collection about 11% have one here. Calls follow the shape of the dose curve; as a rule, active = well fitted inhibition curve with a large enough effect; inconclusive = small, poorly fitted or top-dose-only effect; inactive = no such curve, though single readings can be large or run the other way. Potency is read from the fitted curve at half-maximal effect.
SMILES,JMJD2A Tudor,HP1b chromo inh,G9a inh,BAZ2B block,L3MBTL1 inh
COc1ccc(CCNC(=S)NC2CCN(Cc3ccccc3)CC2)cc1,-17%,-1%,25µM*,-20%,/
CCOC(=O)NC(N(O)c1cccc(Cl)c1)C(Cl)(Cl)Cl (stereo not drawn),-26%,-11%,40µM*,-29%,-4%
COc1cc(C2C(C(C)=O)=C(O)C(=O)N2Cc2ccccc2)ccc1O (stereo not drawn),17%,22%,45µM*,-23%,/
Cc1ccc(/C=N/N2CCN(C3c4ccccc4-c4ccccc43)CC2)o1,45µM*,?,/,35µM*,-29%
COc1ccc(Nc2oc(/C=C/c3cc(OC)c(OC)c(OC)c3)nc2C#N)cc1,-1%,17%,-8%[59 µM],-28%,/
CCN(Cc1ccccc1)C(=O)CCS(=O)(=O)c1cc(Br)cc2c1N(C(=O)C1CC1)CC2,-14%,3%,-17%[59 µM],-33%,/
CN(C)CCCN1C(=O)c2cccc3c([N+](=O)[O-])ccc(c23)C1=O,-28%,1%,?,?,12%
C/C(=N\NC(=O)CN(c1ccc(C)cc1)S(C)(=O)=O)c1cccs1,-9%,9%,-4%,-2%,-3%
COc1ccc(-n2c(SCC(=O)Nc3cccc(C)c3C)nc3c([nH]c4ccccc43)c2=O)cc1,-7%,11%[57 µM],9%[59 µM],-4%,/
CCN(CC)C1=CC(=O)OC12CCCCC2,32µM*,-23%,3.5µM*,-6%,1%
COc1cccc(CNCCSc2nnnn2C)c1OCc1ccccc1F,-17%,28%,-11%[59 µM],?,/
CC(=O)OCCn1c2nc(=O)[nH]c(=O)c-2nc2cc(C)c(C)cc21,-24%,27%,-23%,7%,-10%
Cc1cc(Nc2ccc(C)c(Cl)c2)n2nc(Cc3ccccc3)nc2n1,-25%,40%,21%[59 µM],-21%,/
O=C1CCCN1CCC1CCN(C2CC(=O)N(Cc3ccc(N4CCCC4=O)cc3)C2=O)CC1 (stereo not drawn),-5%,38%,?,-5%,23%[11.4 µM]
Cc1nnc(N/N=C/c2ccc(-c3ccc(Br)cc3)o2)n1N,-30%,-14%,-46%,/,-23%
CCC(=O)N1CCc2cc(Br)cc(S(=O)(=O)CCC(=O)Nc3cccc(C)c3C)c21,-15%,24%,-2%[59 µM],9%,/
NS(=O)(=O)c1cccc(NC(=O)CC2(CC(=O)O)CCCC2)c1,6%,0%,-9%,10%,/
COc1ccc(OC)c(NS(=O)(=O)Cc2ccccc2)c1,/,/,35µM*,?,-8%
CC[C@H](C)[C@@H](CN[C@H](C)CNC)NCCC(c1ccccc1)c1ccccc1,-16%,29%,45µM*,-35%,-5%
CC(C)(C)OC(=O)N1CCC[C@H]1C(=O)NCc1ccc(Cl)cc1Cl,45µM*,-5%,0%,-3%,22%
CC(=O)Nc1ccc(S(=O)(=O)NCc2ccc(C)n2C)cc1,-6%,13%,40µM*,?,/
O=C(c1c(F)cccc1F)N(Cc1ccccn1)C1CC1,-3%[11.4 µM],17%,?,79µM*,/
O=C(NNC(=O)C12CC3CC(CC(C3)C1)C2)c1ccccn1,-6%,19%,/,6%,9%
COc1ccc(-c2cccc(NS(=O)(=O)c3ccc(C)s3)c2)nn1,-4%,28%[57 µM],5%[59 µM],-1%,/
Cc1ccc(-n2cc[nH]c2=S)c(C)c1,-7%,-12%,8.9µM*,-11%,11%
SMILES,JMJD2A Tudor,HP1b chromo inh,G9a inh,BAZ2B block,L3MBTL1 inh
Cc1ccccc1-c1noc(CCC(=O)NCC2CCCO2)n1 (stereo not drawn),-13%,14%,13µM*,7%,/
CCN(CC)C(=O)Cn1c(=O)n(-c2ccc(OC)cc2OC)c(=O)c2c(C)c(C(=O)N(CC)CC)sc21,-16%,59%,15%[59 µM],13%,/
CC(=O)N1CCC(C(=O)N2CCN(S(=O)(=O)c3ccc(F)cc3)CC2)CC1,-1%,-4%,-1%,-33%,/
CC(C)OCCCn1c(-c2ccc(Br)cc2)c[nH]c1=S,?,-29%,3.5µM*,?,-24%
Nc1nc(NCc2ccc(Cl)cc2)nc(NCCO)c1[N+](=O)[O-],-12%,0%,-9%,-3%,0%
S=c1ncc2[nH]c(=S)[nH]c2[nH]1,11µM*,?,/,/,/
CC(=O)CSc1nsc(SCC(C)=O)c1C#N,-30%,-8%,8.9µM*,-2%,-7%
Cc1cc(Cl)c(OCCCCN2CCOCC2)c(Br)c1,3.5µM*,?,?,50µM*,-7%
COc1cc(S(=O)(=O)N2CC(=O)Nc3ccccc32)ccc1NC(C)=O,-12%,26%,40µM*,1%,/
O=C(NCc1ccco1)c1cnn2c1NC(c1ccc(Br)cc1)CC2C(F)(F)F (stereo not drawn),?,?,50µM*,?,0%
CC1CCCN(S(=O)(=O)c2cc3c4c(c2)C(C)C(=O)N4CCC3)C1 (stereo not drawn),-6%,35%,16%,-4%,/
COc1ccc(Nc2ncnc3c2nc2n3CCCC2)cc1Cl,-20%,7%,-31%[59 µM],-13%,/
Cc1ccc(C2=CSC3=NCCN23)c(C)c1,?,22%,?,3%,0%
Cc1cc(C)n2nc(C(=O)NNC(=O)c3ccccc3)nc2n1,?,33%,14µM*,?,23%
COc1ccc(NC(=O)Cn2c(=O)nc(-c3ccccc3)c3ccccc32)cc1OC,-21%,33%,25%[59 µM],-5%,/
Cc1c2cnn(CC(=O)NCCc3ccccc3)c(=O)c2c(C)n1Cc1ccccc1,-3%,21%,11%[59 µM],1%,/
Cc1ccc(C(=O)NCC(C)NC(=O)c2ccc(C)c([N+](=O)[O-])c2)cc1[N+](=O)[O-] (stereo not drawn),-29%,9%,/,/,/
O=S(=O)(c1cccs1)N1CCN(CC(O)COC2CCCc3ccccc32)CC1 (stereo not drawn),4µM*,?,18µM*,50µM*,5%
Cc1[nH]c2c(ccc3cccnc32)c1C,45µM*,?,-33%[12.7 µM],35µM*,-22%
O=C(O)CCc1ccc(-c2ccc(F)cc2)n1Cc1ccco1,?,1%,9%[12.7 µM],-37%,-4%
